# TrxR1 inh – qHTS Assay for Inhibitors of Mammalian Selenoprotein Thioredoxin Reductase 1 (TrxR1): qHTS. Potency, µM (highest dose often 114 µM), for inactives: at the highest dose activity change, negative = inhibition, most hits filed as inhibitors. 390,000 compounds, 1% hits. recombinant rTrxR1, NADPH fluorescence consumption, selenite substrate; also: potency is read from the fitted curve at half-maximal effect; nearly all actives have a fitted effect of over 65% in size
#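 Rat TrxR1 (90 nM in the dispensed reagent) was pre-reduced with 400 uM NADPH for 5 min at room temperature, then incubated with compound for 15 min. After 400 uM selenite was added, NADPH fluorescence (Ex 340/Em 450 nm) was followed for 8 min.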
# TrxR1 substrate – qHTS Assay for Substrates of Mammalian Selenoprotein Thioredoxin Reductase 1 (TrxR1): qHTS; Thioredoxin reductase 1, cytoplasmic (Rattus norvegicus), O89049; purified TrxR1 substrate turnover, NADPH consumption readout; Potency, µM (titrated, usually from 114 µM), inactives show at the highest dose activity change, negative = substrate turnover; 390,000 compounds, 0.01% hits; AID 588456, 2011; also: potency is read from the fitted curve at half-maximal effect; nearly all actives have a fitted effect of over 50% in size
#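 Rat TrxR1, dispensed at 90 nM, was prereduced with 400 uM NADPH (final) for 5 min at ~22 deg C, then incubated with compound 15 min before 400 uM selenite. A first-read NADPH fluorescence drop versus no-compound background flagged substrates.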
# FBPA coupling cs – qHTS Assay for Inhibitors of Fructose-1,6-bisphosphate Aldolase from Giardia Lamblia: Coupling assay counterscreen; coupling enzyme system counterscreen, AmpLite Red fluorescence; activity change, negative = inhibition, % at 58.2 µM, hits read low; 290,000 compounds, 0.67% hits; in the data active = activity change below about -30%
#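 Fluorescence at 525 nm excitation and 598 nm emission measured inhibition of the coupled detection system without aldolase. Compounds (at 57.5 uM final) were preincubated 10 min at room temperature with coupling enzyme reagent before a 20 min substrate/AmpLite Red step.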
# IDH1 R132H inh – qHTS for Inhibitors of mutant isocitrate dehydrogenase 1 (IDH1): qHTS | Isocitrate dehydrogenase [NADP] cytoplasmic (Homo sapiens), O75874 | IDH1-R132H enzyme, NADPH consumption, diaphorase/resazurin fluorescence | Potency, µM (highest dose often 76.6 µM), for the others: at the top dose activity change, negative = inhibition, most hits filed as inhibitors | 390,000 compounds, 0.093% hits | AID 602179, 2012; also: potency is read from the fitted curve at half-maximal effect; nearly all actives have a fitted effect of over 65% in size
# Target sequence (O75874 whole entry R132H, stated change not applied): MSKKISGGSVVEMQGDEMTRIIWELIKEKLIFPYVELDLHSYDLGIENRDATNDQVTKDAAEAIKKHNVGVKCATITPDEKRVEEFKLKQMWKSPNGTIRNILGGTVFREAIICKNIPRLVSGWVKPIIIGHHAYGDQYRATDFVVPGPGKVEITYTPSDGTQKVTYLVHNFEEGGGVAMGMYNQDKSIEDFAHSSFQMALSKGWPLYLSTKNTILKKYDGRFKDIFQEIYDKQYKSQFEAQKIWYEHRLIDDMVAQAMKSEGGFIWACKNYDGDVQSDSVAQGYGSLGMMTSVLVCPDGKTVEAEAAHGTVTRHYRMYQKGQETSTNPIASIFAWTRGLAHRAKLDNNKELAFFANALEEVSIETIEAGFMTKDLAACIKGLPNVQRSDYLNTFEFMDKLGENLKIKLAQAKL
#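 IDH1-R132H (0.5 ug/mL) preincubated 30 min with compound, then NADPH (0.016 mM) and alpha-KG (2 mM) added; 80 min at RT, pH 7.5. Remaining NADPH coupled via diaphorase/resazurin to fluorescence (540/590 nm); concentration-response curves normalized to no-enzyme control.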
# Eya2 inh – qHTS Assay for Inhibitors of the Phosphatase Activity of Eya2; Protein phosphatase EYA2 (Homo sapiens), O00167; recombinant Eya2, OMFP fluorescence dephosphorylation (OMFP is methylfluorescein phosphate); Potency, µM (highest dose often 76.9 µM), for inactives: at the top dose activity, negative = inhibition, usual class: inhibitors; 330,000 compounds, 0.006% hits; AID 488837, 2010; also: potency is read from the fitted curve at half-maximal effect
#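 Eya2 (0.2 uM) preincubated 10 min at ambient with compound, then OMFP substrate added at 50 uM; 10 min reaction in 50 mM HEPES pH 7.5, 50 mM NaCl, 5 uM MgCl2, 0.05% BSA, 1 mM DTT. Fluorescence read at Ex 485/Em 525 nm.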
# * = called active by the depositor; ? = inconclusive; / = not tested or not shown; [ ] = dose if it differs, or a comment. Hits are enriched below; roughly 1.5% of the tested compounds scored in any of these assays. Unless noted, calls follow the shape of the dose curve; as a rule, active = well fitted curve in the direction sought with a large enough effect; inconclusive = small, poorly fitted or top-dose-only effect, or another doubt; inactive = no such curve, though single readings can be large; an effect the other way counts as inactive or inconclusive. % is scaled to controls: 0 for no effect and ±100 for the full control effect.
SMILES,TrxR1 inh,TrxR1 substrate,FBPA coupling cs,IDH1 R132H inh,Eya2 inh
C/C(CCc1ccco1)=N\NC(=O)CNc1cccc2ccccc12,?,110%,-55*,12%,12%
C=CCn1c(C)cc(C)c(C#N)c1=O,2%,1%,2,-3%,-6%
COc1cccc(-c2nc(CS(=O)CC(=O)NC(C)CCc3ccccc3)c(C)o2)c1 (centres undefined),28µM*,2%,/,3%,-3%
N#CC1(NC(=O)Cn2ncc(Cl)c(Cl)c2=O)CCCCC1,5µM*,9%[57.1 µM],/,0%,-5%
CCOC(=O)C1(C)C(C(=O)OC)=C(c2ccc(OC)cc2)c2ccccc2N1C(=O)OC (centres undefined),40µM*,3%,-2,1%,-15%
Cc1cccc(NC(=O)COC(=O)c2ccc([N+](=O)[O-])o2)c1C,?,-3%[57.1 µM],-7,6%,19%
Cc1ccc(S(=O)(=O)CNC(=S)c2cccc(Cl)c2)cc1,14µM*,4%,0,8%,2%
Cc1ccccc1OCC(=O)NCC(=O)N/N=C/c1cccc([N+](=O)[O-])c1,/,/,-2,/,-1%
C[N+]1(CC(=O)c2cccc([N+](=O)[O-])c2)CCOCC1,19%,7%,/,/,/
NC(=O)C1(N2CCCCC2)CCN(C(=O)Nc2ccccc2C(F)(F)F)CC1,-7%,-7%,-35*,-3%,-5%
O=C(O)CC1=C(O)C(=O)N(c2ccccc2)C1c1ccc(Br)cc1 (centres undefined),?,1%,13,2%,6%
NCCCC[C@H](NC(=O)CNC(=O)[C@@H]1CCCN1C(=O)[C@H](Cc1ccc(O)cc1)NC(=O)CN)C(=O)N[C@@H](Cc1ccccc1)C(=O)O,/,/,3,/,/
CCN(CC(=O)Nc1ccc(NC(C)=O)cc1)CC(=O)Nc1cccc2ccccc12,/,/,/,-6%,/
CS(=O)(=O)c1ccc(S(=O)CC(=O)Oc2ccc(Cl)cc2)c([N+](=O)[O-])c1 (centres undefined),1.8µM*,4%[57.1 µM],-27,-4%,2%
O=C(NCC(=O)N(Cc1ccco1)C(C(=O)NC1CCCC1)c1ccncc1)c1cccs1 (centres undefined),?,0%,0,-2%,0%
COC(=O)CSc1[nH]c2ccc(F)cc2c1[N+](=O)[O-],35µM*,-2%,2,15%,0%
CN(C)S(=O)(=O)c1cccc(NC(=O)COC(=O)c2ccc([N+](=O)[O-])o2)c1,25µM*,-7%,1,7%,1%
Oc1ccc(N=Nc2ccccc2)o1,32µM*,-11%,-1,-9%,-9%
Cc1ccccc1NC(=O)Cc1nc(COC(=O)c2ccc(S(C)(=O)=O)c([N+](=O)[O-])c2)cs1,3.2µM*,-3%,/,-16%,21%
CCOc1ccc(C(=O)C(CCC(CN(C)C)C(=O)c2ccc(OCC)cc2)CN(C)C)cc1 (centres undefined),2.8µM*,-10%,0,-6%,-3%
CN(C)CCCCCCNc1nccc(N2CCN(C)CC2)n1,-5%,4%,/,/,/
O=C(CCCOc1ccc(Cl)cc1Cl)N/N=C/c1ccc(Cl)cc1,0%,-10%,-11,5%,0%
Cc1ccc(S(=O)(=O)ON2C(=O)c3ccccc3C2=O)c(C)c1,3.5µM*,51%,-4,3%,-2%
CC1C/C(=C/c2ccco2)C(=O)/C(=C/c2ccco2)C1 (centres undefined),/,/,-5,/,-4%
O=C1CCCC2=C1C(c1cccc(O)c1)C1=C(N2)c2ccccc2C1=O (centres undefined),79µM*,-13%,-8,-2%,10%
SMILES,TrxR1 inh,TrxR1 substrate,FBPA coupling cs,IDH1 R132H inh,Eya2 inh
CN(C)S(=O)(=O)c1cccc(NC(=S)Nc2ccc(Cl)cc2Cl)c1,?,-12%,-12,4%,-2%
O=C1/C(=C\c2ccco2)SC(=S)N1C1CCS(=O)(=O)C1 (centres undefined),2%[57.1 µM],-4%,-13,13%,-16%
Nc1nc(Sc2ccc([N+](=O)[O-])c3nonc23)c2[nH]cnc2n1,1.3µM*,-32%,/,18%,/
O=C(NCc1ccco1)C1Cc2ccccc2CN1C(=O)c1ccco1 (centres undefined),-43%,-21%[11.4 µM],0,2%,-6%
S=C(NCCCc1cnc[nH]1)NCCCN(CCc1ccc(Cl)cc1)c1ccc(Br)cn1,30%,1%,/,/,/
COc1cccc([C@@H]2Oc3ccc(OC)cc3C[C@H]2OC(=O)NCc2ccco2)c1,/,/,3,/,/
Nc1ccc(C(=O)NNC(=O)C2COc3ccccc3O2)cc1[N+](=O)[O-] (centres undefined),-6%[57.1 µM],2%[57.1 µM],/,-3%,-12%
COc1ccc2c(c1)c(C(=O)CN(C)C)c(C)n2C,-19%,-1%,/,/,/
CCN(CC)CCN(C(=O)CCS(=O)(=O)c1ccccc1)c1nc2cc3c(cc2s1)OCO3,14µM*,-1%,-4,9%,-11%
CCc1ccc2oc(-c3cc(NC(=O)COc4ccc(C)cc4)ccc3O)nc2c1,11%,0%,/,/,/
CCOC(=O)/C(=C/c1ccc(OC(=O)c2ccccc2)cc1)C(C)=O,14µM*,0%,2,-14%,-19%
CCn1c2ccccc2c2cc(/C=C3/C=Cc4ccccc43)ccc21,-8%,-7%,/,/,/
Cc1nc([N+](=O)[O-])cn1CC(=O)c1ccc2c(c1)OCCCO2,7%,2%,/,/,/
COc1cccc(C(=O)C(C#N)=C(SC)SC)c1,20µM*,-1%,1,-2%,13%
O=C(Nc1sc2c(c1C(=O)O)CCCCC2)c1ccccc1,-13%,-9%,-38*,27%,11%
O=C(/C=C/Sc1ccc(C(F)(F)F)cn1)c1ccccc1,1.3µM*,0%,3,-2%,-27%
O=C(CCNS(=O)(=O)c1cccc(Cl)c1)OCC(=O)N1CCN(C(=O)c2ccco2)CC1,50µM*,11%,/,-4%,-6%
CCCCN1C(=O)Cc2c1nc(N)c1c(N)nc(N(CCC)CCC)c(C#N)c21,40%[57.1 µM],13%[57.1 µM],-11,2%,14%
COc1ccc(C2=Nn3c(nnc3-c3ccccc3OC)SC2)c(OC)c1,/,/,2,/,/
COc1cc(C2Nc3cccc4cccc(c34)N2)cc(OC)c1O,16µM*,11%,-25,12%,-14%
CS(=O)(=O)c1ncc(Cl)c(C(=O)N2CCN(c3cccc(Cl)c3)CC2)n1,0.89µM*,1%,/,3%,/
